Reference: the supplement of paper PMC6805474

What follows are molecules tested on Schistosoma mansoni schistosomula (LE) (assay: XTT viability relative to DMSO control; higher = more viable (less active)). Details: 72 h; 10 µM.
Procedure: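 XTT/PMS was then added for a further 24 h (72 h total) and A450 was read. % viability = (sample - heat-killed control)/(DMSO control - heat-killed control) x 100, from duplicate wells in two independent experiments.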

SMILES	XTT viability [%]
COc1ccccc1C(C)NCC(=O)Nc1cc(C(F)(F)F)ccc1Cl (stereo not given)	67.7
Cc1cc(C)nc(-n2nc(C)cc2Nc2ccccc2)n1	55.6
Nc1ncnc2c1ncn2[C@@H]1O[C@H](COS(=O)(=O)NC(=O)c2ccccc2O)[C@@H](O)[C@H]1O	113
Nc1nc(N)c2c3c(sc2n1)CN(Cc1ccccc1)CC3	131
c1ccc(Oc2ccc(-c3cc(CN4CCOCC4)[nH]n3)cc2)cc1	85.9
CCOC(=O)c1cc(-c2csc(Nc3c(C)cc(C)cc3C)n2)on1	95.6
COc1cc(NC(=O)Cc2nn(C)c(=O)c3ccccc23)ccc1Cl	104
Cc1nn(C(=O)Nc2cccc(C(F)(F)F)c2)c(C)c1Sc1ncccn1	137
O=C(Cn1ccnc1[N+](=O)[O-])NCc1ccccc1	89.2
CN1CCCC1CCO[C@](C)(c1ccccc1)c1ccc(Cl)cc1 (stereo not given in full)	46.6
CCOc1ccc2cc(-c3nn(CC4CCN(C)CC4)c4ncnc(N)c34)ccc2c1	44.3
CCN(CC)CCCN1CCN(C(=O)c2cccc(-c3noc(C(F)(F)F)n3)c2)CC1	97.3
CCCCS(=O)(=O)Nc1ccc2cnn(C)c2c1	141
COc1cccc(OC)c1C(=O)Nc1ccc(Cl)c(-c2nc3ccccc3s2)c1	108
C[C@H](C(N)=O)N1CCCC[C@@H]1c1ccc(OCc2cccc(F)c2)cc1	88.1
CCCCc1ccc(NC(=O)Nc2ccc(O[C@H]3CCCC[C@@H]3N(C)c3ccccc3)c(F)c2)cc1	33.7
COc1ccc(S(=O)(=O)Nc2ccc(CN3CCN(C(=O)c4cccc(C#N)c4)CC3)cc2)cc1	144
c1ccc(Oc2ccc(-c3cc(N4CCNCC4)[nH]n3)cc2)cc1	25.2
COC(=O)c1cccc2oc(-c3cccc(OC)c3NC(=O)c3cc(-c4ccccc4)on3)nc12	88.1
O=C(NC1CCN(c2ccnc3ccccc23)C1)c1cccc(C(F)(F)F)c1 (stereo not given)	103

SMILES	XTT viability [%]
O=C(Nc1nc(-c2ccccn2)cs1)c1cncn1-c1ccccc1	68.7
Nc1nccc2ccc(-c3ccc4nccn4c3)cc12	41.1
Nc1ncnc2c1ncn2C[C@@H](O)[C@@H](O)C(=O)O	63.7
Cc1cccc(-c2nc(Nc3ccncn3)c3sccc3n2)n1	39.9
COc1cc(C2=NCCN2)cc2cc(-c3ccc(C4=NCCN4)cc3)oc12	4.86
O=C([C@@H](c1ccc(Cl)cc1)c1cccnc1)N1CCN(c2ccc(C(F)(F)F)cc2)CC1	46.8
O=C(Nc1nnc(S)s1)c1cc(Br)ccc1Cl	91.7
N#Cc1ccc(-c2cnc(N)c(-c3ccc(C(N)=O)cc3)n2)cc1	113
Cc1nn2c(=O)c3c([nH]c2c1-c1ccc(Cl)cc1)CCCC3	101
Nc1ncc(-c2cn[nH]c2)cc1-c1nc2cc(Cl)cnc2[nH]1	94.4
NCC(c1cccs1)S(=O)(=O)c1ccccc1 (stereo not given)	45.2
N#Cc1nc(-c2ccccc2)oc1S(=O)(=O)c1ccc(Cl)cc1	-7.61
Cc1ccc2[nH]c(C3CCCNC3)c(-c3ccncc3)c2c1 (stereo not given)	75.2
Cc1nc(-c2ccccn2)nc(NCCc2ccc(S(C)(=O)=O)cc2)c1Cl	66.9
CC(C)(C)OC(=O)N1CCN(c2nccc(-c3ccc(-c4ccc(Cl)cc4)s3)n2)CC1	93.7
COc1ccc(CCN2CCC(NCc3cccc(N(C)C)c3)CC2)cc1	98.6
O=C(NC1CCCCC1)N1CCN(Cc2ccc3c(c2)OCO3)CC1	88.6
C[C@H]1COc2c(N3CCN(C)CC3)c(F)cc3c(=O)c(C(=O)O)cn1c23	67.9
COc1cccc2c(C)nc(N=C(N)N)nc12	93.3
COc1ccc(OC)c(NCc2ccc3nc(N)nc(N)c3c2Cl)c1	109
